Source: PubChem BioAssay (National Center for Advancing Translational Sciences (NCATS))
Shown are actives, neighbours in structure and some others; about 21% of the full set was active somewhere.
Cycloheximide cs = counter-screen for Shiga toxin inhibitors: cycloheximide protein synthesis inhibition; cell reporter, cycloheximide protein synthesis inhibition counterscreen; max response, %; 300,000 tested, 12% active; AID 2314; in the data active = max response mostly above about 13%, no sharp cut-off; inactive = mostly below about 14%; note: read at 38.3 µM for the half of the compounds with a filed dose; 0% is about no effect
Pf growth 48h = P. falciparum growth inhibition at 48 hours (one generation) | P. falciparum luciferase growth in erythrocytes, 48 h | Potency, µM (top dose mostly 28.7 µM), inactives show top-dose activity change, negative = inhibition, most hits filed as inhibitors | 310,000 tested, 5.9% active | AID 504832; note: potency is the fitted concentration of half-maximal effect; % is set by controls: 0 for no effect and ±100 for the full control effect
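In quantitative HTS format, infected erythrocytes bearing luciferase-reporter parasites were treated for a single generation at 37 C. Luminescence after adding detection reagent served as the growth measure.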
Shiga toxin inh = Shiga toxin inhibition; inhibition, % at 38.7 µM; Vero cells, Shiga toxin protein synthesis inhibition reporter; AID 2315; 290,000 tested, 9.2% active; in the data active = inhibition mostly above about 28%, no sharp cut-off; inactive = mostly below about 43%; note: 0% is about no effect
Pf growth 96h = inhibits malaria parasite growth, 96 h | P. falciparum luciferase reporter growth, 96 h | Potency, µM (titrated, usually from 28.7 µM), for inactives: at the highest dose activity change, negative = inhibition, usual class: inhibitors | 320,000 tested, 6.9% active | AID 504834; note: potency is the fitted concentration of half-maximal effect; % is set by controls: 0 for no effect and ±100 for the full control effect
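Plates of compound plus infected erythrocytes (2% hematocrit, 0.05% parasitemia final) incubate 96 hours, 37 C, 5% CO2. Detection reagent added; reduced luminescence from the parasites' luciferase reporter flags inhibition.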
* marks the source's active call; other numbers are inactive results; i = inactive; ? = inconclusive; . = not tested or not shown; + = active, no number; [ ] = remark or other dose. Unless noted, calls come from the whole dose curve; as a rule, active = well fitted inhibition curve with a large enough effect; inconclusive = small, poorly fitted or top-dose-only effect, or another doubt; inactive = no such curve, though single readings can be large or run the other way.

SMILES	Cycloheximide cs	Pf growth 48h	Shiga toxin inh	Pf growth 96h
COc1ccc(N(CC(=O)NC(C)C)S(=O)(=O)c2ccc(NC(C)=O)cc2)cc1	-2	.	-10	?
CC(=O)Nc1ccc(C(=O)CSc2nc3ccccc3n2CC(=O)N2CCCC2)cc1	-5	.	-11	3.7µM*
C=CCNC(=O)COc1ccc(Oc2ccccc2)cc1	52*	i	64*	40%
COc1ccc(CNC(=O)C(c2ccncc2)N(C(=O)Cc2cccs2)c2ccc(C)cc2)cc1 (stereo unspecified)	5	?	11	?
CC(=O)NC/C(C)=N\Nc1ccc([N+](=O)[O-])cc1	10	-11%	3	?
O=C(Nc1ccc2cn[nH]c2c1)c1ccccc1F	60*	339%	40*	384%
COc1cccc(OC)c1-c1nn2c(-c3cc(-c4ccccc4)n[nH]3)nnc2s1	-1	2.1µM*	-4	-21%
Cc1ccc(COc2ccccc2C(=S)N2CCCC2)cc1	17*	20%[5.75 µM]	20	9%
CCCOc1ccc(C2Nc3cccc4cccc(c34)N2)cc1	13	?	33	?
Cc1cccc(C(=O)Oc2ccccc2/C=N/Nc2ccc([N+](=O)[O-])cc2)c1	-2	?	-15	?
CCCc1ccc(Oc2cc(C)nc(N3CCOCC3)n2)cc1	9	36%	23	-2%
CC(=O)c1ccc(OCc2cc(C(=O)N3CCC(c4ccncc4)CC3)no2)cc1	8	3%	23	4%
CCOC(=O)CNC(=O)CSc1ncnc2c1cnn2-c1ccc(Cl)cc1	-3	18%	-4	.
CCN(CC)S(=O)(=O)c1ccc(N(C)Cc2cccnc2)nc1	6	.	-21	?
CC(C)CCNC(=O)C(c1cccnc1)N(CCc1ccccc1)C(=O)Cn1nnc2ccccc21 (stereo unspecified)	-4	?	-4	?
CN(C(=O)C1CCOC1)c1nnc(-c2cnccn2)s1 (stereo unspecified)	16*	.	19	?
COc1ccc(S(=O)(=O)N2CCOCC2)cc1NC(=O)CNC(=O)c1cccs1	.	?	.	4%
COc1ccc(/C=N/NC(=O)c2cc(-c3ccccc3OC(C)C)nc3ccccc23)cc1CN1CCOCC1	-2	3%	12	2%
C=CCOc1ccc(C(=O)Nc2ncn[nH]2)cc1	-3	43%	8	-28%
CC12CC3CC(C)(C1)CC(Nc1nc(N4CCOCC4)nc4ccccc14)(C3)C2	-1	1.7µM*	-10	1.3µM*
COc1ccc(NC(=O)C(Sc2nnc(-c3ccncc3)n2-c2ccccc2C)c2ccccc2)cc1Cl (stereo unspecified)	14	8.3µM*	19	?
Cc1nn(C)cc1S(=O)(=O)N1CCN(c2ccccc2F)CC1	-3	-5%	-4	3%
COc1ccc2c(c1)c1ccccc1n2C	18	37%	10	3%
COc1ccc(NS(=O)(=O)c2cc(NC(=O)/C=C/c3cc(OC)ccc3OC)ccc2N2CCCCC2)cc1	-1	4.1µM*	26	2.6µM*
CCn1nnc(NC(=O)c2ccccc2Br)n1	27*	87%	71*	5%
SMILES	Cycloheximide cs	Pf growth 48h	Shiga toxin inh	Pf growth 96h
CNS(=O)(=O)c1ccc(NC(=O)c2ccc(Cl)cc2Cl)cc1	-3	11%	4	?
CN1CCN(C(=O)C(N)Cc2ccccc2)CC1 (stereo unspecified)	3	-5%	-9	2%
COC(=O)c1ccc(N2C(=O)Nc3ccccc3N2O)cc1	1	7%	33	10%
O=C(Nc1ccc2nc(-c3ccco3)c(-c3ccco3)nc2c1)N1CCCCCC1	5	?	8	10%
O=C(Cn1c(=O)oc2ccccc21)Nc1nc(-c2ccc(Br)cc2)cs1	8	12%	10	-21%
CCCNc1nc(C)cc(-c2cc(C(=O)NC3CCCC3)on2)n1	-5	?	-10	-25%
CCC1=NN(C(=O)c2ccc(Cl)cc2)C(O)(c2ccccc2)C1 (stereo unspecified)	12	?	17	3.3µM*
COc1ccccc1NC(=O)CN(Cc1ccco1)C(=O)c1ccc(Cl)nc1	-2	114%	32	-1%
COc1ccc(/C=C/C(=O)NC2CC3CCC2C3)cc1 (stereo unspecified)	27*	-13%	.	?
COc1ccccc1N1CCN(/N=C/c2ccc(C(=O)O)cc2)CC1	48*	254%	154*	?
Cc1nn(-c2ccccc2)c(C)c1C(=O)Oc1ccccc1	36*	51%	59*	54%
COc1nc(N(c2ccccc2)c2ccccc2)nc(-n2ccnc2)n1	-4	12µM*	-16	?
Cc1ccc(CN2[C@@H](CC3CCCCC3)COCCS2(=O)=O)cc1	-4	34%	-5	?
C/C(=N\NC(=O)c1ccccc1F)c1cccc(NC(=O)c2ccccc2)c1	24*	27%	52*	4%
COc1cc(OC)c(NC(=O)c2cccc(F)c2)cc1Cl	10	15%	31	40%
O=C(Nc1ccccc1)C1=C[C@@H](c2ccc(Br)cc2)C[C@@H](OCCCCO)O1	52*	?	86*	?
O=C(c1cc(-c2cccs2)nc2ccccc12)N1CCN(S(=O)(=O)c2ccccc2)CC1	-1	.	2	?
COC(=O)c1ccc(COC(=O)CNS(=O)(=O)c2ccc(C)cc2)cc1	33*	99%	81*	0%
O=C(N/N=C/c1cccn1-c1ccc([N+](=O)[O-])cc1)c1cccnc1	1	?	-9	?
O=C(COC(=O)COc1ccccc1)NCCC1=CCCCC1	.	-1%	.	48%
CCOC(=O)c1[nH]c(C)c(CN(CCc2ccccc2)S(C)(=O)=O)c1C	-1	.	-21	17%
CC(C)C[C@H](NC(=O)c1nc[nH]c1C(=O)NCCCCCNC(=O)OC(C)(C)C)C(=O)OC(C)(C)C	-2	7.4µM*	-10	?
Cc1cccc(OCC(=O)N2CCC(c3ccccc3)C2)c1 (stereo unspecified)	30*	100%	79*	?
Cc1ccc(C(=O)c2ccccc2C(=O)OCC(=O)Nc2cccc([N+](=O)[O-])c2)cc1	-2	17%	-11	-8%
C=CCn1c(SCCOc2ccc(OC)cc2)nnc1C(CO)NC(=O)c1ccc(OC)cc1 (stereo unspecified)	-2	.	-14	?
O=C(N/N=C/c1ccccc1OCc1ccccc1)c1cccs1	42*	38%	+	-7%
COc1ccccc1OCCCCn1ncc2ccc(OC)c(OC)c2c1=O	-1	4%[0.00184 µM]	-7	-13%
CN1CCN(C2=Cc3ccc(Cl)cc3Sc3ccc(F)cc32)CC1	-5	13µM*	-7	12µM*
O=C(NCC(c1ccco1)N1CCCCC1)c1cc2c(s1)CCCC2 (stereo unspecified)	.	8.3µM*	.	1.7µM*
Cc1c(C(=O)Nc2ccccc2)oc2c1C(=O)CC(C)(C)C2	33*	24%	82*	.
